Screens as filed in PubChem.
HSF-1 act: increases HSF-1 driven luciferase reporter signal; hit rate 1.7% among 300,000; NIH3T3-HGL HSF-1 luciferase reporter, MG132, 8 h; 100% = twice DMSO control signal; AID 504408; activation, % at 9 µM;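 active = mean replicate activation of at least 50% with a set share of replicates each reaching 50%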;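 also: 0% = median of the neutral control wells and 100% = twice that signal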
TLR9-MyD88 block: inhibitors of human TLR9-MyD88 binding | Q9NR96+Q99836 | CHO BLA complementation TLR9-MyD88, CCF4 FRET ratio | inhibition, % at 4.98 µM | hit rate 0.21% among 340,000;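 active = inhibition above the mean over all tested compounds plus 3 SD, cut at about 21% in these data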;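 also: 0% = DMSO only wells and 100% = clavulanate BLA inhibitor control wells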
NOD2-RIPK2 inh: inhibitors of human NOD2-RIPK2 interaction | O43353 | hit rate 0.38% among 360,000 | AID 624267 | inhibition, % at 4.98 µM | CHO BLA complementation NOD2-RIPK2, CCF4 ratio; in the data active = inhibition above about 21%;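 also: 0% = vehicle only and 100% = reference blocker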
HSF1 inhib: HSF1 inhibition | NIH3T3-HGL HSE-luciferase, MG132-induced, luminescence 8 h; stronger effect = lower value | activity change, negative = inhibition, % at 7.5 µM (by protocol) | hit rate 0.77% among 300,000 | AID 2098;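 active = more than half of replicate wells show activity change below -50%, luminescence cut by over half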;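 also: luciferase reports HSF-1 transcriptional activity via heat shock element; 0% = median of DMSO wells and -100% = zero luminescence signal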
TLR4 MyD88 comp: inhibitors of human TLR4-MyD88 binding; inhibition, % at 8.4 µM; hit rate 0.18% among 200,000; HeLa CL3-4 TLR4/MyD88 BLA complementation, FRET ratio; AID 861; in the data active = inhibition above about 25%;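 also: 0% = vehicle and 100% = reference inhibitor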
The depositor's hits bear a star; . = no result shown. An excerpt weighted towards active compounds, which were near 2.4% of everything screened.

SMILES | HSF-1 act | TLR9-MyD88 block | NOD2-RIPK2 inh | HSF1 inhib | TLR4 MyD88 comp
CCOC(=O)CN1CC23C=CC(O2)C(C(=O)NC2CCCC2)C3C1=O (centres undefined) | -17 | -8 | -8 | -6 | -3
CCOC(=O)C(=O)N(C)c1c(CC)nc2c(OCc3cc(Cl)cc(Cl)c3)cccn12 | . | . | -10 | . | .
Cc1sc(NC(=O)c2ccccc2F)c(CN2CCCCC2)c1C | 58* | -7 | 9 | 13 | 4
N#Cc1c(Cl)nc(N/N=C/c2ccccc2)c(Cl)c1Cl | 63* | 13 | -11 | 37 | 3
CCOC(=O)c1ccc(-n2[nH]c(-c3ccccc3)cc2=O)cc1 | -78 | -2 | -3 | -72* | 3
CCN(Cc1ccccc1)S(=O)(=O)c1cn(C)cn1 | -49 | -15 | -3 | -34 | .
Cc1cc(-c2ccc(C(C)C)c(S(=O)(=O)NCCN3CCC(C)CC3)c2)on1 | 67* | -5 | 9 | 15 | .
CCCN(C(=O)CCNC(=O)c1ccc(Cl)cc1)c1c(N)n(Cc2ccccc2)c(=O)[nH]c1=O | . | -5 | 0 | . | .
COCCCNC(=O)c1c[nH]c2ccc(S(=O)(=O)N3CCc4ccccc43)cc2c1=O | 51* | -8 | -11 | 23 | -9
O=C(O)c1ccc(N2C(=O)c3ccccc3C2=O)cc1[N+](=O)[O-] | . | -5 | -13 | . | .
CC1Cc2ccccc2N1C(=O)CSc1nc2ccccc2s1 (centres undefined) | 56* | -4 | 2 | 19 | 1
C=CCN1CN(S(=O)(=O)c2cccc(Cl)c2)c2nc3ccccc3nc21 | 3 | -17 | -7 | -4 | .
CCOC(=O)CN(C(=O)CSc1nnnn1C)c1ccccc1 | . | -8 | -9 | . | .
Cc1ccc(C(=O)Nc2cc3ccccc3oc2=O)cc1 | -75 | -4 | -1 | -72* | -30
COc1cc(SSc2cc(OC)cc([N+](=O)[O-])c2N)c(N)c([N+](=O)[O-])c1 | 88* | -9 | -7 | 38 | .
CC(C)(C)/C(O)=C/c1nc2ccccc2[nH]c1=O | 33 | -6 | -14 | -2 | 4
COc1ccccc1NC(=O)c1nc(S(=O)(=O)Cc2ccccc2)ncc1Cl | -88 | 12 | 14 | -87* | .
O=C(O)CN1C(=O)/C(=C\c2ccccc2OCc2ccc(Cl)cc2Cl)SC1=S | -70 | -3 | -6 | -66* | .
ClC(Cl)(Cl)c1nc2ccccc2n2nncc12 | 208* | -4 | -16 | 162 | .
Cc1cc(C)n(-c2nc3ccccc3s2)n1 | -88 | 2 | -5 | -84* | -10
COc1ccc(S(=O)(=O)Nc2cc3c4c(oc3c3ccccc23)CCCC4=O)cc1 | 56* | -3 | 1 | 39 | 8
Clc1ccccc1CN(Cc1ccco1)Cc1nnnn1C1CCCC1 | 69* | 1 | -5 | 31 | -5
O=C(O)/C=C/C(=O)Nc1cc(F)ccc1F | -77 | 5 | -10 | -72* | .
COc1ccc(-c2nn(-c3ccccc3)cc2/C=C/C(=O)OCC(=O)Nc2ccc(C#N)cc2)cc1 | 15 | 1 | -4 | 5 | -3
CCNC(=O)NC(=O)CSc1ccc(S(=O)(=O)N(C)C2CCCCC2)cn1 | . | 7 | -6 | . | .
SMILES | HSF-1 act | TLR9-MyD88 block | NOD2-RIPK2 inh | HSF1 inhib | TLR4 MyD88 comp
Cc1ccccc1OCC(=O)Nc1ccc([N+](=O)[O-])cc1 | -77 | 9 | 2 | -70* | .
O=C(CSc1nc2ccccc2[nH]1)Nc1ccc(F)c(F)c1 | -71 | 2 | 0 | -61* | -6
Nc1ncnc2c1ncn2C1C=C(CO)C(O)C1O (centres undefined) | . | -10 | 0 | . | .
CC(=O)Nc1cc2ccccc2oc1=O | -26 | 13 | -6 | -4 | -21
CCOC(=O)c1c(C)nc2sc(C(N)=O)c(N)c2c1-c1ccccc1 | -1 | -2 | 2 | -5 | 6
Cc1ccc(OCCn2cnc3ccccc3c2=O)c([N+](=O)[O-])c1 | 58* | 0 | -4 | 26 | 7
COc1cc(OC)c(C(=O)C=Cc2ccc(OC)c(OC)c2)c(OC)c1 | . | -1 | -35 | . | .
COc1ccc(-n2c(=O)c3c4c(sc3n(CC(=O)NCC3CCCO3)c2=O)CN(C(C)=O)CC4)cc1OC (centres undefined) | . | 8 | -11 | . | .
CCCNc1nc2c(c(=O)n(C)c(=O)n2C)n1Cc1ccc(F)cc1 | 10 | -4 | -12 | -4 | 1
COc1ccccc1Nc1nnc(SCc2nnc(-c3cc(OC)c(OC)c(OC)c3)o2)s1 | -4 | 9 | 2 | -5 | -9
NC(N)=NS(=O)(=O)c1ccc(NC(=S)NC(=O)c2ccc(Br)cc2)cc1 | 114* | -1 | 1 | 86 | 0
N/C(=C\C(=O)c1cc(Cl)ccc1O)C(Cl)(Cl)Cl | 209* | -1 | -3 | 128 | .
O=C(CSc1c2c(nc3cc(Cl)ccc13)CCCC2)NCCN1CCOCC1 | 65* | 0 | -6 | 43 | 10
CC(=O)Nc1cc(NC(C)=O)cc(C(=O)NCC2(N3CCOCC3)CCCCC2)c1 | . | 7 | 4 | . | .
NS(=O)(=O)c1cccc(NC(=O)CNC(=O)CC23CC4CC(CC(C4)C2)C3)c1 | -82 | -1 | -1 | -77* | -1
COCCCNC(=O)CCn1c(=O)c2ccccc2n(CC(=O)Nc2cc(Cl)ccc2C)c1=O | 83* | 3 | -9 | 45 | -12
Cc1ccc(OS(=O)(=O)c2ccc(N3C(=O)CCC3=O)cc2)cc1 | 24 | -2 | -14 | 10 | .
CN(CC(=O)Nc1ccccc1Cl)C(=O)C1CSC2(C)CCC(=O)N12 (centres undefined) | . | 3 | 1 | . | .
Cc1ccc(N2C(=O)N(CC(=O)NC(c3ccccc3)c3ccccc3)C(=O)C2C)cc1 (centres undefined) | 12 | -8 | 8 | -5 | -1
O=C(NCc1ccco1)C1CCN(S(=O)(=O)c2cccc([N+](=O)[O-])c2)CC1 | -84 | -10 | -8 | -80* | .
Nc1nc(-c2cc3ccccc3o2)cs1 | 62* | 2 | 4 | 48 | .
CCCN(CC(=O)Nc1ccccc1OC)CC(=O)c1c(N)n(Cc2ccccc2)c(=O)n(C)c1=O | . | 0 | -3 | . | .
O=C(O)CCS(=O)(=O)c1nc(-c2cccs2)cc(C(F)(F)F)n1 | 33 | -2 | -8 | 14 | 3
NC(=O)c1ccsc1NC(=O)CSc1ccccc1F | 58* | -2 | -4 | 22 | -3
CCOC(=O)N1CCN(C(=O)C[C@@H]2C[C@@]3(C(=O)OCC)CCCC=C3N(Cc3ccc(Cl)cc3Cl)C2=O)CC1 | . | . | -5 | . | .
SMILES | HSF-1 act | TLR9-MyD88 block | NOD2-RIPK2 inh | HSF1 inhib | TLR4 MyD88 comp
CC(=O)Nc1cccc(NC(=O)CSc2ncc(C(=O)Nc3ccccc3)c(=O)n2C)c1 | 206* | 5 | 2 | 177 | .
O=c1[nH]c2ccccc2c2nc3ccccn3c12 | 6 | -7 | 1 | 4 | -2
O=C(/C=C/c1ccc(NC(=O)c2ccccc2-c2ccccc2C(=O)O)cc1)c1ccccc1 | -49 | 16 | 5 | -33 | .
O=C(CCc1nc(-c2cccs2)no1)NCc1ccc(F)cc1Cl | -88 | -4 | -14 | -85* | 9
COc1cccc(C2=CC(c3ccccc3)n3ncnc3N2)c1 (centres undefined) | -2 | . | . | -7 | 10
N#Cc1cnn(-c2ccccc2)c1NC(=O)c1ccccc1F | . | 5 | 3 | . | .
CCOC(=O)C1=NN(C(=O)COc2ccccc2)C(O)(c2ccc(Br)cc2)C1 (centres undefined) | 290* | -12 | 1 | 212 | -15
